Source: PubChem BioAssay
An excerpt weighted towards active compounds, which were near 4% of everything screened.
FGF22 binding = binders of human FGF22 protein, primary screen, FGF22 synaptogenesis inhibitor project, biophysical, thermal shift, single point; Fibroblast growth factor 22 (Homo sapiens), Q9HCT0; recombinant FGF22 thermal shift, SYPRO orange fluorescence; percent of sucrose octasulfate shift, DMSO zero; activity (Tm shift, normalised), % at 9.99 µM; actives 1.5% (n = 340,000); AID 651658, 2012;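 active = mean Tm shift, scaled 0 neutral to 100 positive control, at about 1.3% or above, every replicate too, limit read from the data; inconclusive = no clear call, values can overlap the other calls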
DENV2 CPE = inhibitors of DENV2 cytopathic effect, primary screen, cell-based, plate reader, single concentration. DENV2-infected cells, cytopathic effect rescue. CPE inhibition, % at 9.99 µM. actives 1.7% (n = 350,000); in the data active = CPE inhibition above about 20%, passing the limit was not always enough; inconclusive = no clear call, values can overlap the other calls; tested in BHK-21 cells;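 also: 0% = median of neutral control wells and 100% = median of positive control wells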
RAD52 inh = RAD52 DNA annealing inhibitors, primary screen, biochemical, FRET, single point, set 2 | DNA repair protein RAD52 homolog (Homo sapiens), P43351 | recombinant RAD52 DNA annealing, FRET fluorescence | inhibition, % at 18.7 µM | actives 0.46% (n = 360,000) | AID 651710, 2012;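 active = every replicate showing at least 50% inhibition; inconclusive = mean inhibition at least 50% but not in every replicate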
Target sequence (P43351 whole entry, looked up): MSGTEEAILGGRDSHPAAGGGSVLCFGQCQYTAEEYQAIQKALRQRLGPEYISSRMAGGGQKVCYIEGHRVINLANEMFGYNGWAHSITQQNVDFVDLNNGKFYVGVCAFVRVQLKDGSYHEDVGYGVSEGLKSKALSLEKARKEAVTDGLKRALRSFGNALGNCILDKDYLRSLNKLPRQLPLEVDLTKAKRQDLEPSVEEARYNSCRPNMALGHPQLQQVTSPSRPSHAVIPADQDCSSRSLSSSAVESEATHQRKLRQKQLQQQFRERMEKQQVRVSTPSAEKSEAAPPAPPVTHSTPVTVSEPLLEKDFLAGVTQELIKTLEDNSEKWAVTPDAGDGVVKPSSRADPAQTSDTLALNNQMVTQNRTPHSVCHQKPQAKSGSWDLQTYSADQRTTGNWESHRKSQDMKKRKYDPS
AF4-AF9 inh = inhibitors of AF4 peptide binding to AF9, primary screen, biochemical, AlphaScreen, biotin-AF4 peptide, FLAG-AF9, single point; inhibition, % at 10 µM; actives 0.47% (n = 350,000);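 active = every replicate reaching a set inhibition limit, whatever the replicate mean, cut at about 25% in these data; inconclusive = mean inhibition reaches that limit but some replicates miss it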;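 also: 0% = plate neutral control median and 100% = total signal loss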
ERAP1 inh = human ERAP1 aminopeptidase inhibitors, primary screen, biochemical, single point, plate reader; Endoplasmic reticulum aminopeptidase 1 (Homo sapiens), Q9NZ08; AID 652197, 2013; inhibition, % at 10.7 µM; actives 0.15% (n = 340,000); recombinant ERAP1, Leu-AMC fluorescence, 60 min;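 active = mean replicate inhibition of at least 30%, or all replicates individually reaching that 30% level; inactive = mean below 30% and not every replicate reaching it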;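 also: 0% = neutral control wells and 100% = L-leucinethiol positive control wells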
* marks the source's active call; other numbers are inactive results; ! = not active in a repeat.

C[C@H]1CN([C@@H](C)CO)C(=O)CCCn2nncc2CO[C@H]1CN(C)S(=O)(=O)c1ccccc1F was read as FGF22 binding 0, DENV2 CPE 27*!, RAD52 inh -12, AF4-AF9 inh 0 and ERAP1 inh -2.
For C[C@H]1CN([C@@H](C)CO)C(=O)CCCn2cc(nn2)CO[C@@H]1CN(C)C(=O)Nc1ccc(N2CCCCC2)cc1 the results were FGF22 binding -1, DENV2 CPE inconclusive, RAD52 inh -15, AF4-AF9 inh 38*! and ERAP1 inh 10.
CCn1c(C)cc(C(=O)COC(=O)CNC(=O)c2ccco2)c1C was read as FGF22 binding 0, DENV2 CPE 61*, RAD52 inh -21, AF4-AF9 inh 3 and ERAP1 inh -1.
C[C@H]1CN([C@@H](C)CO)C(=O)c2cc(NS(=O)(=O)c3cccs3)ccc2O[C@@H]1CN(C)S(=O)(=O)c1ccc(Cl)cc1 was read as FGF22 binding 0, DENV2 CPE inconclusive, RAD52 inh -1, AF4-AF9 inh -2 and ERAP1 inh -2.
`C[C@@H]1CN([C@@H](C)CO)C(=O)Cc2cc(NC(=O)Nc3ccc(C(F)(F)F)cc3)ccc2O[C@H]1CN(C)C(=O)Nc1ccc(C(F)(F)F)cc1` gave FGF22 binding 0, DENV2 CPE 53*, RAD52 inh 15, AF4-AF9 inh 3 and ERAP1 inh -4.
For O=C(NCC1CC1)C1(S(=O)(=O)c2ccccc2)CC=CC1 the results were FGF22 binding 0, DENV2 CPE 21*, RAD52 inh -14, AF4-AF9 inh -3 and ERAP1 inh -4.
COc1ccccc1C(=O)Nc1ccc2c(c1)C(=O)N(C)C[C@H](OC)[C@@H](C)CN[C@@H](C)CO2 was read as FGF22 binding 0, DENV2 CPE 7, RAD52 inh 4, AF4-AF9 inh -12 and ERAP1 inh -2.
`Cc1cc2ccccn2c1C(=O)c1cc([N+](=O)[O-])cc([N+](=O)[O-])c1` gave FGF22 binding 0, RAD52 inh -4, AF4-AF9 inh 33* and ERAP1 inh -2.
`CCOc1ccccc1CN1CCN(Cc2ccc(C)o2)C(CCO)C1` (stereo not given) gave FGF22 binding 43*, DENV2 CPE -7, RAD52 inh -12, AF4-AF9 inh 3 and ERAP1 inh -1.
C[C@@H]1CCCCO[C@@H](CN(C)S(C)(=O)=O)[C@H](C)CN([C@@H](C)CO)C(=O)c2cc(NS(=O)(=O)c3cn(C)cn3)ccc2O1 was read as FGF22 binding 0, DENV2 CPE inconclusive, RAD52 inh -1, AF4-AF9 inh 0 and ERAP1 inh -2.
Screening C[C@@H]1CCCCO[C@@H](CN(C)C(=O)CCCN(C)C)[C@H](C)CN([C@H](C)CO)C(=O)c2cc(NC(=O)Cc3ccccc3)ccc2O1 returned FGF22 binding -1, DENV2 CPE -2, RAD52 inh 21, AF4-AF9 inh -2 and ERAP1 inh 4.
CCOc1ccccc1OCC(=O)Nc1cc(C)on1 was read as FGF22 binding 0, DENV2 CPE -2, RAD52 inh -10, AF4-AF9 inh -1 and ERAP1 inh 2.
O=S(=O)(c1ccc(F)cc1)N1CC[C@@H]2[C@H]1c1cc(-c3ccc(F)cc3)ccc1N[C@@H]2CO was read as FGF22 binding 0 and DENV2 CPE 86*.
Screening Cc1ccc(Cc2cnc(N3C(=N)SC(C)C3=O)s2)cc1 (stereo not given) returned FGF22 binding 43*, DENV2 CPE 10, RAD52 inh -12, AF4-AF9 inh -2 and ERAP1 inh -4.
Cc1cccc(-c2ccc([C@@H]3[C@@H](CO)N4C(=O)CN(C(=O)Cc5ccccn5)C[C@H]34)cc2)c1 was read as DENV2 CPE 2, RAD52 inh -29, AF4-AF9 inh 1 and ERAP1 inh 3.
`COCc1cc(CN2CCCC(CNC(=O)c3ccc(F)cc3)C2)ccc1OC` (stereo not given) gave FGF22 binding 0, DENV2 CPE -3, RAD52 inh -24, AF4-AF9 inh 2 and ERAP1 inh 14.
For COc1ccc(C#Cc2cnc3c(c2)C(=O)N([C@@H](C)CO)C[C@H](C)[C@H](CN(C)C(C)=O)O3)cc1 the results were FGF22 binding 1, DENV2 CPE 26*, RAD52 inh 6, AF4-AF9 inh -10 and ERAP1 inh 2.
